An excerpt weighted towards active compounds, which were near 3.7% of everything screened.
A549 tox = counter-screen for Nrf2 inhibitors: cytotoxicity in A549 cells | A549 ARE-Fluc cells, CellTiter-Fluor viability, 18-24 h | Potency, µM (top dose mostly 46 µM), inactives show top-dose activity change, negative = cytotoxicity, hits mostly inhibitors | 390,000 compounds, 0.16% hits | AID 504648; further: on the % scale 0 is the no-effect control and ±100 the full control effect
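A549 ARE_Fluc cells in 5% FBS OPTI-MEM were exposed to compounds in concentration-response for 18-24 h at 37 deg C. Viability was read by CellTiter-Fluor fluorescence (Ex 405/Em 525) after 30 min, before the luciferase read.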
Nrf2 block = blocks Nrf2 signaling; A549 ARE-Fluc reporter, luciferase luminescence, 18-24 h; 360,000 compounds, 2.1% hits; Potency, µM (highest dose often 46 µM), for the others: at the highest dose activity change, negative = inhibition, usual class: inhibitors; AID 504444; further: on the % scale 0 is the no-effect control and ±100 the full control effect; nearly all actives have a fitted effect of over 60% in size
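Concentration-response testing used A549 ARE_Fluc cells at 5000 cells/well. Following an 18-24 h compound incubation, viability was read by fluorescence (Ex 405/Em 525) and luciferase output by luminescence.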
Nrf2 ARE act = activates Nrf2 signaling | AREc32 ARE-luciferase reporter (MCF7-derived line), luminescence, 24 h | Potency, µM (doses to about 46.1 µM), inactives show at the top dose activation, usual class: activators | 410,000 compounds, 0.31% hits | AID 624171; further: % of control where 0% means no effect; nearly all actives have a fitted effect of over 65% in size
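For detection, Steady-Glo was added and plates sat 30 min at RT; before that, AREc32_Fluc cells grown overnight in OPTI-MEM/5% FBS had been treated with 23 nL compound for 24 hr at 37 deg C.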
ELG1 repair inh = ELG1-dependent DNA repair inhibition | HEK293T ELG1-luciferase reporter, luminescence, 16 h; DNA damage induced by 5-fluorouridine | AID 504467 | Potency, µM (series often up to 46.1 µM), for inactives: top-dose activity change, negative = inhibition, usual class: inhibitors | 330,000 compounds, 2.3% hits; further: on the % scale 0 is the no-effect control and ±100 the full control effect; nearly all actives have a fitted effect of over 55% in size
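DMSO vehicle served as the neutral condition. Each well held 2,000 cells given 5-fluorouridine plus compound; after 16 hr at 37 °C/5% CO2, ONE-Glo was added and luciferase measured 30 min later.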
Numbers without * were called inactive; ? = inconclusive; nt = no result shown; [ ] = dose if it differs, or a comment. The call rests on the fitted dose curve; in most records, active means well fitted curve in the direction sought with a large enough effect; inconclusive means small, poorly fitted or top-dose-only effect, or another doubt; inactive means no such curve, though single readings can be large; an effect the other way counts as inactive or inconclusive. Potency means the concentration at half of the fitted maximal effect.

SMILES	A549 tox	Nrf2 block	Nrf2 ARE act	ELG1 repair inh
Cc1ccccc1NS(=O)(=O)c1ccc(C(=O)N2CCCC2)cc1	1%	-9%	-1%	8%
CC(C)c1nc2sc3c(NCc4ccccc4)ncnc3c2c2c1COC(C)(C)C2	-9%	-23%	0%	?
Cn1c(=O)oc2cc(S(=O)(=O)N3CCCC(C(=O)NCCc4ccccc4)C3)ccc21 (configuration not stated)	0%	-17%	0%	nt
Cc1ccc(CSCC(=O)N2CCN(c3ccccc3F)CC2)cc1	6%	nt	4%	nt
CCN(CC)S(=O)(=O)c1ccc(OC)c(NC(=O)CSCc2c(C)noc2C)c1	2%	?	0%	-24%
C#Cc1nc(Nc2cccc(Cl)c2)nc(NC2CCCC2)n1	-8%	?	nt	nt
Nc1nonc1C(=O)NCCNc1ncccc1[N+](=O)[O-]	?	18µM*	2%	10%
COc1ccc(-c2cc(C3C4C=CCC(C)C4C(=O)N3Cc3ccccc3)ccc2F)cc1OC (configuration not stated)	-11%	?	nt	nt
O=C(NC(=S)N(Cc1ccccc1)Cc1ccccc1)c1ccccc1F	-19%	12µM*	7%	?
CCN(C[C@H]1N[C@@](Cc2ccccc2)(C(=O)OC)[C@H]2C(=O)N(Cc3ccccc3)C(=O)[C@@H]12)C(=O)c1ccc(F)cc1	?	?	0%	?
COc1ccc2sc3ccccc3c(=O)c2c1OC	-7%	?	11µM*	?
O=C(C1=C[C@@H](C2CCCCC2)C[C@@H](OCc2ccc(CO)cc2)O1)N1CCN(Cc2ccc3c(c2)OCO3)CC1	-20%	?	4%	?
CCOc1ccc2nc(N(CCN(CC)CC)C(=O)/C=C/c3cccs3)sc2c1	-26%	-20%	2%	-12%
CCOc1cc(NC(=S)Nc2ccccc2)c(OCC)cc1NC(=O)c1ccc(OC)cc1	-15%	-17%	-1%	?
Cc1ccc(CCNC(=O)c2cnc3c(-c4ccc(F)cc4)c(C)nn3c2C)cc1	7%	?	-1%	nt
O=C(CCl)Nc1cc2[nH]c(=O)[nH]c2cc1Br	23µM*	21µM*	?	?
CCOC(=O)c1ccc(Nc2c(OCC)c(=O)c2=O)cc1	2%	-14%	3%	?
CC(C)Sc1nc(SCC(=O)NCc2ccco2)c2c3c(sc2n1)COC(C)(C)C3	-1%	9%	8%	2.3µM*
COc1cc(OC)cc(C(=O)Nc2ccc(-c3nc4cc(C(C)C)ccc4o3)cc2)c1	-4%	15µM*	14%	nt
Cc1cc(NC(=O)CSc2nc(-c3ccccc3Cl)nc3c2c(=O)n(C)c(=O)n3C)no1	3%	5%	5%	-5%
CCCCCc1ccnc(CC(=O)c2ccc(OC)cc2)c1	-14%	-18%	0%	nt
CC(C)CC(COCc1ccc(Cl)cc1)N1CCN(C(=O)c2ccc(Cl)cc2Cl)CCC1=O (configuration not stated)	?	21µM*	-1%	23µM*
Cc1csc2nc(NC(=O)c3ccccc3)sc(=O)c12	-1%	?	3.2µM*	?
COc1ccc(-c2cc(-c3c(O)c(OC)c4occc4c3OC)[nH]n2)cc1OC	?	13µM*	9%	26µM*
COc1cc2c(C(=O)Nc3ccc4c(c3)OCO4)cn(CC(C)C)c(=O)c2cc1OC	nt	nt	nt	9.2µM*
SMILES	A549 tox	Nrf2 block	Nrf2 ARE act	ELG1 repair inh
COC(=O)/C=C/c1ccsc1NC(C)=O	1%	18%	13µM*	2%
C=C(C)CN(CC)c1nc(N)c2c(N)nc3c(c2c1C#N)CC(=O)N3C12CC3CC(CC(C3)C1)C2	-17%	13µM*	13%	?
Cc1cccc(N2CCN(c3ncnc4c3nc3n4CCCCC3)CC2C)c1 (configuration not stated)	16µM*	18µM*	-4%	nt
CCOC(=O)c1ccc(N2C(=O)c3n[nH]c(-c4ccco4)c3C2c2ccc([N+](=O)[O-])cc2)cc1 (configuration not stated)	-20%	?	1%	23µM*
CCO/C=N/Nc1nc(C(F)(F)F)nc2c1cnn2Cc1ccccc1	-19%	23µM*	0%	?
CCOc1cc(/C=C/c2nc3ccccc3s2)ccc1OCC(=O)N1CCOCC1	-3%	?	2%	23µM*
O=C(Nc1ccc(S(=O)(=O)Nc2ccccc2)cc1)c1ccc(CN2CCOCC2)cc1	-4%	4.1µM*	0%	-24%
CC1Cc2cc(S(=O)(=O)N3CCC(C(=O)N(C)Cc4ccccc4)CC3)ccc2N1C(=O)C1CC1 (configuration not stated)	3%	-12%	-1%	21µM*
COc1ccc2[nH]c3c(c2c1)CCN1C(=O)C(CC(=O)NCCC2=CCCCC2)C[C@H](C(=O)N2CCCCC2)[C@@]31CCc1ccccc1 (some centres not stated)	-25%	18µM*	0%	7%

Source: PubChem BioAssay
